Activity calls are given as the source filed them.

Assay [1] in a line: binders of probe aFSTL3 on microarray, primary screen, stem cell growth factor project, biochemical, small-molecule microarray, fluorescence 635/667 (AID 1064).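 Also: measures binding of the biotinylated anti-FSTL3 antibody to printed compounds.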 Particulars: higher = more signal.
The nature of assay [2]: binders from COS7 lysate, DM2A8 probe, primary screen, torsin A project, cell lysate, small-molecule microarray, fluorescence 635/667 (AID 1065). Particulars: higher = more signal, COS7 lysate expressing mutant human TOR1A.
Assay [3] can be described thus: binders of probe aFGF2 on microarray, primary screen, stem cell growth factor project, biochemical, small-molecule microarray, fluorescence 635/667 (AID 1067).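 Also: measures binding of biotinylated aFGF2 protein to printed compounds on slides; z-score merges feature fluorescence and signal-to-noise across triplicate slides.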 Particulars: higher = more signal.
Assay [4] in a line: binders of probe aFGF10 on microarray, primary screen, stem cell growth factor project, biochemical, small-molecule microarray, fluorescence 635/667 (AID 1071).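 Also: score merges 667 nm spot intensity and signal to noise from triplicate slides.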 To be noted: higher = more signal.
Assay [5] deals with Neurogenic locus notch homolog protein 2 (Homo sapiens) (UniProt Q04721). The experiment in a line: Notch2 binders on small-molecule microarrays, primary screen, biochemical, small-molecule microarray, 635 nm fluorescence, stem cell growth factors (AID 1073). Particulars: Notch2 binding, higher = more signal.
Assay [6] has as its target Pro-neuregulin-1, membrane-bound isoform (Homo sapiens) (UniProt Q02297). Put plainly: NRG1 binders on small-molecule microarrays, primary screen, psychiatric disease protein project, biochemical, small-molecule microarray, fluorescence 635/667 (AID 1075).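 Also: score combines 667 nm spot fluorescence with signal to noise.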 To be noted: NRG1 binding, 635 nm fluorescence, higher = more signal.
The test system of assay [7] is Neuregulin-1 EGF-like domain. The experiment in a line: binders of neuregulin-1 EGF-like domain, primary screen, biochemical, small-molecule microarray, 635 nm fluorescence (AID 1081).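 Also: binding of the protein to compounds printed on small-molecule microarray slides.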 To be noted: small-molecule microarray binding, higher = more signal.
The nature of assay [8]: FRG1 promoter luciferase signal modulators, primary screen, FRG1 inhibition for FSHD, cell-based, C2C12 myotubes, firefly/Renilla luciferase, luminescence (AID 1084). To be noted: higher = more signal, called active from +8 up or from −8 down.
Assay [9] can be described thus: binders of probe aFST on microarray, primary screen, stem cell growth factor project, biochemical, small-molecule microarray, fluorescence 635/667 (AID 1086).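 Also: score merges 667 nm fluorescence with signal-to-noise of each printed compound spot.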 Particulars: higher = more signal.
Assay [10] is described as follows: binders of probe aHhip on microarray, primary screen, stem cell growth factor project, biochemical, small-molecule microarray, fluorescence 635/667 (AID 1087).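 Also: score merges spot fluorescence at 667nm with spot signal to noise ratio.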 To be noted: higher = more signal.
Assay [11] relates to PRMT1 (protein arginine N-methyltransferase 1). The experiment in a line: PRMT1 binders on small-molecule microarrays, primary screen, biochemical, small-molecule microarray, 635 nm fluorescence (AID 1088).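 Also: binding of Prmt1 protein to compounds spotted on small-molecule microarray slides.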 To be noted: small-molecule microarray binding, higher = more signal.
Assay [12] can be described thus: yeast growth modulation, basal conditions, primary screen, YJM789 clinical isolate, OD600, 24 h (AID 1089).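 Also: growth of clinical yeast isolate S. cerevisiae YJM 789 seeded 1000 cells per well; test concentration not given here.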 To be noted: S. cerevisiae YJM789 growth, higher = more signal, called active from +8 up or from −8 down.
The nature of assay [13]: fission yeast growth modulation, primary screen, strain 972, OD600, 24 h, no modulator (AID 1090).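 Also: basal condition with compound alone and no growth modifier present; test concentration not given here.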 Particulars: S. pombe 972 growth, higher = more signal, called active from +8 up or from −8 down.
The nature of assay [14]: S. cerevisiae growth modulation with rapamycin, primary screen, strain BY4716, OD600, 96 h (AID 1091). Also: test concentration not given here. To be noted: higher = more signal, called active from +8 up or from −8 down.
Assay [15] deals with Torsin-1A-interacting protein 2 (Homo sapiens) (UniProt Q8NFQ8). The experiment in a line: LULL1 binders on small-molecule microarray, primary screen, cell lysate, human LULL1 lysate, 635/667 nm fluorescence (AID 1092).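 Also: probe is lysate of COS7 cells overexpressing human LULL1; score merges per-feature 667 nm fluorescence with signal-to-noise.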 To be noted: hLULL1 lysate binding, 635 nm fluorescence, higher = more signal.
A short description of assay [16]: E. coli growth modulation, two-sided OD650, primary screen, E. coli filamentation project, strain DRC41, 24 h (AID 1093).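 Also: MC1000 strain lacking acrAB efflux and sulA so SOS filamentation is blocked; test concentration not given here.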 To be noted: OD650, 24 h, higher = more signal, called active from +8 up or from −8 down.
The nature of assay [17]: small-molecule microarray binders of probe aLefty2, primary screen, biochemical, biotinylated probe, 635/667 nm fluorescence (AID 1094).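 Also: score merges spot fluorescence near 667 nm with spot signal-to-noise ratio.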 To be noted: higher = more signal.
The test system of assay [18] is Noggin (protein binding on small-molecule microarray). The experiment in a line: Noggin binders on small-molecule microarray, primary screen, biochemical, 635/667 nm fluorescence (AID 1095).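 Also: score merges 667 nm feature fluorescence with signal to noise over triplicate slides.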 Particulars: 635 nm fluorescence, higher = more signal.
Assay [19] concerns the target Neurogenic locus notch homolog protein 3 (Homo sapiens) (UniProt Q9UM47). Put plainly: NOTCH3 binders on small-molecule microarray, primary screen, biochemical, 635/667 nm fluorescence (AID 1096). Particulars: NOTCH3 binding, 635 nm fluorescence, higher = more signal.
Assay [20] in a line: small-molecule microarray binders of probe aEGFR, primary screen, biochemical, biotinylated probe, 635/667 nm fluorescence (AID 1097).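 Also: probe is a biotinylated anti-EGFR antibody binding compounds printed on slides; score combines fluorescence near 667 nm and signal to noise of each spot.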 To be noted: higher = more signal.

Chain of Neurogenic locus notch homolog protein 3 (Homo sapiens) (Q9UM47 whole entry, looked up): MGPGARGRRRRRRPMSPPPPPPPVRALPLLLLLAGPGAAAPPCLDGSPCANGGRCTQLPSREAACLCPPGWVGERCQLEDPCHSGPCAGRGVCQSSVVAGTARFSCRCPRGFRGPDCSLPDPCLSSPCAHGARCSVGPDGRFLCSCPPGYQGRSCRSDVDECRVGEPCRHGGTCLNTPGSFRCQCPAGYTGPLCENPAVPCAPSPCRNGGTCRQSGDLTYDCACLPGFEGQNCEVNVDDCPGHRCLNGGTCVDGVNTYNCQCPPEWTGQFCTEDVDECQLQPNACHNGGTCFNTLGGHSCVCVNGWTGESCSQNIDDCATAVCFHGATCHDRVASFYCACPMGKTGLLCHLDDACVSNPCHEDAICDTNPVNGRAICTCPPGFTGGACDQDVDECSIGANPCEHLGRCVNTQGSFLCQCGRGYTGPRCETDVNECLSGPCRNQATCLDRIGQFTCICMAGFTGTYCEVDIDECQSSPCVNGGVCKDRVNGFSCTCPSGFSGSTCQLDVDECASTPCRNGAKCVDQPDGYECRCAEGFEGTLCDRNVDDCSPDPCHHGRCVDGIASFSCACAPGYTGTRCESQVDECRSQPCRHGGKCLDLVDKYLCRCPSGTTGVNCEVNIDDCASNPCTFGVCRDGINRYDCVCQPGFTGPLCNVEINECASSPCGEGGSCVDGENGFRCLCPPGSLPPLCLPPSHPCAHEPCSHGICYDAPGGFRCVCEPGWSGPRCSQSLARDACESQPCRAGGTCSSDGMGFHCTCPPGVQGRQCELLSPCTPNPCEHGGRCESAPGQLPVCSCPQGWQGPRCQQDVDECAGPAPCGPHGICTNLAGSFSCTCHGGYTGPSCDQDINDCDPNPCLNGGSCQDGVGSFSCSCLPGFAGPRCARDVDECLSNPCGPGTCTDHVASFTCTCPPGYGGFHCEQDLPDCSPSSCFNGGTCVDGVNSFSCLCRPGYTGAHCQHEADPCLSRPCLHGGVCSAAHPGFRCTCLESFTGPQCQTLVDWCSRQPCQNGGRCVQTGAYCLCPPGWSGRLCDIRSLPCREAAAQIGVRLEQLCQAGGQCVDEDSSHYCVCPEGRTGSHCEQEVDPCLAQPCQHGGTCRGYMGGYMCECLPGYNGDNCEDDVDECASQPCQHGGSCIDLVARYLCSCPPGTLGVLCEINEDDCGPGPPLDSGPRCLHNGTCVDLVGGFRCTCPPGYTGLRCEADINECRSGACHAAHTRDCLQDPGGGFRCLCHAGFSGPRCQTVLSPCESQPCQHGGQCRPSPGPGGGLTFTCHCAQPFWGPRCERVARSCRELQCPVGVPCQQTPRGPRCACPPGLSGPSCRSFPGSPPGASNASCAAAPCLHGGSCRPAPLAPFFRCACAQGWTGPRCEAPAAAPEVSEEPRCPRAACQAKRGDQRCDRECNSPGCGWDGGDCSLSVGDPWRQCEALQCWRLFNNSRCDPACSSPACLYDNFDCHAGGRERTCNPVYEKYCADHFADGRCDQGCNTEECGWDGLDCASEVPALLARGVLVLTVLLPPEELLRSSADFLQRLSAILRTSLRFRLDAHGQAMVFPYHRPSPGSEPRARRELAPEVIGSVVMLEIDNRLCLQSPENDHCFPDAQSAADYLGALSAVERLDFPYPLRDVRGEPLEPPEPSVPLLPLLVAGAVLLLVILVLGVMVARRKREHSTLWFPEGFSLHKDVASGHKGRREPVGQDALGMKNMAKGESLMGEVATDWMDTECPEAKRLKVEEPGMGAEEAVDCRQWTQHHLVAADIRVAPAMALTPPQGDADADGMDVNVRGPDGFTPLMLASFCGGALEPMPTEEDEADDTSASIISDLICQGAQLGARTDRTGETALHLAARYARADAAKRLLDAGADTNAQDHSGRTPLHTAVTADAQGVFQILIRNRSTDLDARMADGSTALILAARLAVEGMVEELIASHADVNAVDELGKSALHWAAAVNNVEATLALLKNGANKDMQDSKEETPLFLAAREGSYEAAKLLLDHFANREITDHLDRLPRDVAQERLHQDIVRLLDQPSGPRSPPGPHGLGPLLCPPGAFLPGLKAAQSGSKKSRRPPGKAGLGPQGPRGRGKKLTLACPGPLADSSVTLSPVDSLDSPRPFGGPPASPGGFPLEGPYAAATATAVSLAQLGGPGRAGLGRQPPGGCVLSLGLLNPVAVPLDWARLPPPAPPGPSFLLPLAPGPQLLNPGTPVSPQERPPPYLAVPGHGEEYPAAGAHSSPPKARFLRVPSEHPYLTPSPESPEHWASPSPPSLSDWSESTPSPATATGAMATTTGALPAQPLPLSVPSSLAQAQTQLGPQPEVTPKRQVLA
Chain of Torsin-1A-interacting protein 2 (Homo sapiens) (Q8NFQ8 whole entry, looked up): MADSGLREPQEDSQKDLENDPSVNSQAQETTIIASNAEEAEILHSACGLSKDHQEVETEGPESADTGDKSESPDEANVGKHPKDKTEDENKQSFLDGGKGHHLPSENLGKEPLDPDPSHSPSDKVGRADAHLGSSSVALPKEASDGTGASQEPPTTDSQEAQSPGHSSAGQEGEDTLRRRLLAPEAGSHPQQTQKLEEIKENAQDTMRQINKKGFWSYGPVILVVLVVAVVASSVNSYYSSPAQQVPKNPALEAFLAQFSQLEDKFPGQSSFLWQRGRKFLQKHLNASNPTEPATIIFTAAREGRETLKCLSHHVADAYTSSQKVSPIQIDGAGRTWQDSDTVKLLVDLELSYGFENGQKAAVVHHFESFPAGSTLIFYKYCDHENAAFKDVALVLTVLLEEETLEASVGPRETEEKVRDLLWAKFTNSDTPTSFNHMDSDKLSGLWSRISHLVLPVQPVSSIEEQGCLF
Chain of Pro-neuregulin-1, membrane-bound isoform (Homo sapiens) (Q02297 whole entry, looked up, the tested form may be a part, canonical isoform): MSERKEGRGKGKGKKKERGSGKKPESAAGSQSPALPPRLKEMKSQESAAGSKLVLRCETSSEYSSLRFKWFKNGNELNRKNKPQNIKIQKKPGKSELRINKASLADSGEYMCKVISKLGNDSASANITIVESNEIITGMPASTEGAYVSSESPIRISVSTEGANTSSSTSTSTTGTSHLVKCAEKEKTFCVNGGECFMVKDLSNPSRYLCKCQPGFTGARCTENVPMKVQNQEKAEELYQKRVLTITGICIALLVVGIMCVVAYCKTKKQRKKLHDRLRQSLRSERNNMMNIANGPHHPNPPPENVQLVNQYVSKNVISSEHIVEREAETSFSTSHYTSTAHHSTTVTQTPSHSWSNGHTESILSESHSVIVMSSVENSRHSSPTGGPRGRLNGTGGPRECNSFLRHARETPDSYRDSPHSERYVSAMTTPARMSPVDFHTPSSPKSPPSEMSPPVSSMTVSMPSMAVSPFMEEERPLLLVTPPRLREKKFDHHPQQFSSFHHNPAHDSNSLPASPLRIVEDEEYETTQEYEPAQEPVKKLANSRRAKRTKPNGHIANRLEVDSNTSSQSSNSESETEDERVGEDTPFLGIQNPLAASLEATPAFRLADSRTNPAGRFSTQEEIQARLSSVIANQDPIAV

For the compound `COC(=O)c1c(CC[C@@H](CO)NC(=O)NCCn2cc(C3(O)CCCC3)nn2)oc(C(C)=O)c1C(=O)OC`, the composite z-score in [1] was -0.465; in assay [2], 0.24; in assay [3] it was 0.127; in assay [4] it was 0.173; in [5], -0.119; in assay [6] it was 0.718. In addition, the composite z-score in assay [7] was 0.685; in assay [9] it was -0.204; in assay [10], -0.184; in [11] it was 0.463; in assay [15] it was 3.24; in assay [17], -0.23. Moreover, the composite z-score is 0.0587 in assay [18], -0.33 in [19] and -0.0778 in assay [20]. The z-score in [8] is -0.598 (inactive); in [12], -0.539 (inactive); in assay [13] it was -0.263 (inactive); in assay [14], -0.0147 (inactive); in assay [16], -0.918 (inactive).
Turning to `CC(=O)NCCCC[C@@H]1NC(=O)[C@H]2C[C@@H](C(=O)NCCCCCCNC(=O)CS)[C@@H](c3ccc(O)cc3)N2C1=O`, the composite z-score in assay [1] is 0.993; in [2], 1.42; in [3], -0.0049; in assay [4] it was 0.545; in [5], -0.721; in assay [6], 0.824. Also, the composite z-score was 1.47 in assay [7]; -0.555 in assay [9]; -0.108 in [10]; 1.15 in [11]; 3.13 in [15]; 0.0283 in [17]. The composite z-score was -0.773 in assay [18], -0.372 in assay [19] and -0.258 in assay [20]. Besides, the z-score in assay [8] was 0.659 (inactive); in [12], 1.2 (inactive); in assay [13] it was 0.686 (inactive); in assay [14], 0.983 (inactive); in assay [16] it was 0.189 (inactive).
In the case of `COc1ccc(CCNC(=O)[C@@]2(Sc3ccc(C)cc3)CC(=O)N(C(C)C)[C@@H]2c2ccc(CO)cc2I)cc1`, the composite z-score in [1] is -0.0354; in [2], -0.566; in assay [3], 0.0376; in assay [4], -0.341; in assay [5], -0.83; in [6], -0.387. The composite z-score in [7] is 0.31; in [9], 0.238; in assay [10] it was -0.511; in assay [11], 0.163; in assay [15], 0.468; in assay [17], -0.183. Moreover, the composite z-score in assay [18] is -0.778; in [19], -0.343; in [20] it was -0.189. The z-score is -0.132 (inactive) in [8]; -0.971 (inactive) in assay [12]; -0.693 (inactive) in [13]; 0.706 (inactive) in assay [14]; -0.236 (inactive) in [16].
With `CC(C)N1C(=O)[C@@]2(Cc3ccccc31)c1ccccc1C(=O)N(Cc1ccccc1Cl)[C@H]2c1ccc(CO)cc1`, the composite z-score in assay [1] was -0.0423; in [2], -0.149; in assay [3], -0.177; in [4] it was -0.272; in assay [5], -0.791; in assay [6], -0.371. In addition, the composite z-score was 0.0118 in assay [7]; -0.377 in assay [9]; -0.319 in [10]; 0.477 in assay [11]; -0.203 in assay [15]; -0.153 in [17]. Further, the composite z-score is -0.665 in assay [18], -0.942 in assay [19] and -0.152 in assay [20]. Also, the z-score in assay [8] is -0.426 (inactive); in [12] it was -1.05 (inactive); in [13], -1.17 (inactive); in assay [14] it was -2.86 (inactive); in assay [16], -1.25 (inactive).
In the case of `CCOC(=O)C[C@H]1[C@H](OC(=O)c2ccc(C(=O)c3ccccc3)cc2)[C@@H](NC(=O)c2ccc3ccccc3n2)c2cc(OCCCO)ccc2N1C(=O)c1ccccc1`, the composite z-score in assay [1] is -0.384; in [2], 0.264; in assay [3], 0.0498; in [4], 1.03; in assay [5] it was 0.454; in [6], 0.45. For the same compound, the composite z-score is 0.975 in assay [7]; 0.493 in [9]; -0.243 in assay [10]; 1.23 in assay [11]; 1.94 in assay [15]; -0.025 in [17]. For the same compound, the composite z-score was 0.552 in assay [18], 0.99 in assay [19] and 0.0864 in assay [20]. Moreover, the z-score in assay [8] was 0.823 (inactive); in assay [12], -0.658 (inactive); in assay [13] it was 0.103 (inactive); in [14], -0.291 (inactive); in assay [16], -1.16 (inactive).

Source of the values: PubChem BioAssay.
